# Screening results from PubChem.
# D1 allo mod – D1 CRE-luciferase signal change, two-sided – cell-based, HEK293 D1, dopamine EC30, D1 allosteric modulator project, primary screen; dopamine EC30 potentiation; actives deviate in either direction; B-score at 10 µM; 58,000 compounds, 5.9% hits;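 active = luminescence count or its row- and column-corrected plate score outside the 99.7% band of the plate's sample wells, on either side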
# Target sequence (P21728 whole entry, looked up): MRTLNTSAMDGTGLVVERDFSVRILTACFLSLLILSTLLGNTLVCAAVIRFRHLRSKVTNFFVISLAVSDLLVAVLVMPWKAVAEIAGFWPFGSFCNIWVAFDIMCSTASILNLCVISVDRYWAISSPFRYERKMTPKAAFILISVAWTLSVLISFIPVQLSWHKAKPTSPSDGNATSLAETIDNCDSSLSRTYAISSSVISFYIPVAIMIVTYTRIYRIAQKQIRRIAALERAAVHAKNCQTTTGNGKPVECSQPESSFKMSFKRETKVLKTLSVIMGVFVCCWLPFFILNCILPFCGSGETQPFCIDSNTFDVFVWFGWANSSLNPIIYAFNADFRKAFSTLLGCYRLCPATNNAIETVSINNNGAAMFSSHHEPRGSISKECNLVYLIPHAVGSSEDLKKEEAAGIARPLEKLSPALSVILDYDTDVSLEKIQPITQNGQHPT
# hDAT+cocaine – changed hDAT dopamine uptake under cocaine IC80, either direction, primary screen, cocaine antagonist project, cell-based, LLC-PK1 hDAT, [14C]-dopamine uptake, MLSMR | LLC-PK1 hDAT cells, [14C]-dopamine uptake with cocaine IC80; actives deviate in either direction | B-score at 10 µM | 110,000 compounds, 1.3% hits | AID 449768, 2010;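 active = Z score or B-score, a plate-position-corrected score, falls beyond the plate's 99.7% confidence bounds, in either direction; inactive = both scores lie inside the 99.7% bounds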;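 also: scored against the spread of the other compound wells on the same plate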
# CYP2C19 inh – blockers of cytochrome P450 2C19 activity – biochemical, luminescence, ADME assay, primary screen; P33261; CYP2C19 Supersomes, luciferin-H EGE luminescence, 30 min; inhibition, % at 5 µM; 96,000 compounds, 21% hits; AID 778, 2007;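 active = CYP2C19 inhibition above a set limit at 5 µM in the primary screen, cut at about 50% in these data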;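 also: plate controls were negative control wells for no effect and 2.5 mM tranylcypromine positive control for full effect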
# CYP2C19 activ – human CYP2C19 activators, primary screen, biochemical, luminescence | activation factor at 5 µM | recombinant CYP2C19, luciferin-H EGE luminescence; active compounds read high; 0 = fully inhibited enzyme, 1 = untreated enzyme | 96,000 tested, under 10 active | Cytochrome P450 2C19 (Homo sapiens), P33261 | AID 1025, 2008;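 active = activation factor of at least 2 at 5 µM in the primary screen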;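 also: 0 = wells with 2.5 mM tranylcypromine and 1 = vehicle-only wells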
# CYP2C9 act – human CYP2C9 activators, primary screen, biochemical, luminescence. Cytochrome P450 2C9 (Homo sapiens), P11712. recombinant CYP2C9, luciferin-H conversion; active compounds read high; factor 1 = untreated enzyme, 0 = blocked. activation factor at 5 µM. 96,000 compounds, 1.4% hits;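 active = activation factor of 2 or more for CYP2C9 at a 5 µM dose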;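 also: 0 = sulfaphenazole-blocked wells and 1 = vehicle-only wells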
# CYP2C9 inhib – blockers of cytochrome P450 2C9 activity – biochemical, luminescence, ADME assay, primary screen; AID 777, 2007; P11712; inhibition, % at 5 µM; 96,000 compounds, 20% hits; CYP2C9 Supersomes, luciferin-H conversion;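 active = blocking of liver enzyme CYP2C9 beyond about 50% at 5 µM, limit read from the data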
# * hit, by the source's call; . = no result shown. Shown are actives, neighbours in structure and some others; about 28% of the full set was active somewhere.
SMILES,D1 allo mod,hDAT+cocaine,CYP2C19 inh,CYP2C19 activ,CYP2C9 act,CYP2C9 inhib
CCOC(=O)c1cnn2c(C(F)(F)F)cc(-c3ccccc3)nc12,2.35,-1.68,27.5,0.7,0.5,53.9*
COc1ccc(NC(=O)C2CCCCN2N)cc1OC (configuration not stated),.,0.0985,.,.,.,.
Cc1cc(-c2n[nH]c(=S)o2)c(C)n1-c1ccccc1,.,0.219,6.5,0.9,0.8,24.8
CCc1ccc2nc(-c3cccc(C)c3)nc(SCC(=O)NCC3CCCO3)c2c1 (configuration not stated),.,-0.114,60.5*,0.4,0.2,75.1*
COC(=O)c1nonc1NCn1nnc2ccccc21,1.28,-1.08,28.0,0.7,1.1,-8.8
O=C(Cc1cccc2ccccc12)NNC(=O)c1cccs1,.,1.7,40.8,0.6,1,-2.1
CC1(C)Cc2nc3sc4c(=O)n(CC(=O)NCc5ccccc5)cnc4c3cc2CO1,.,-2.89*,7.5,0.9,0.6,42.9
CCCc1nc2ccccc2n1CCOc1ccccc1,.,.,61.2*,0.4,0.7,34.3
COc1ccc(-n2c(SCC(=O)N3CCCCC3C)nnc2-c2cccnc2)cc1 (configuration not stated),0.0953,-0.014,42.2,0.6,0.6,42.7
CC1=CC(C)(C)Nc2ccc(OC(=O)CN3C(=O)c4cccc5cccc(c45)C3=O)cc21,.,.,26.9,0.7,0.6,40.3
Cc1nnc(SCC(N)=O)n1CCc1ccccc1,.,-0.535,.,.,.,.
Cc1ccc(S(=O)(=O)N2CCC[C@H]2C(=O)OC(C)C(=O)Nc2ncc(Cl)cc2Cl)cc1 (some centres not stated),.,-0.425,71.4*,0.3,1.2,-23.2
COC(=O)c1ccc(C(=O)Nc2ccc3nc(-c4cccnc4)[nH]c3c2)cc1,.,-1,40.5,0.6,0.3,67.1*
COCc1cc(C)nc(N2CCOCC2)c1C#N,.,-1.25,-12.8,1.1,1.4,-35.7
C=C(C)COc1ccc(-c2ncncc2Oc2ccc(OC)cc2)c(O)c1,-1.78,0.544,92.3*,0.1,0,98.3*
CC1S/C(=C(\C#N)C(N)=O)N(c2ccc(F)cc2)C1=O (configuration not stated),1.14,-2.14,-10.8,1.1,0.9,5.6
O=C(COc1ccc(Br)cc1)Nc1ccc(-c2nnc(-c3ccco3)o2)cc1,0.0105,0.302,63.9*,0.4,0.7,33.4
Cc1nc(CS(=O)c2ccc(Cl)cc2)cc(NCc2ccc(Cl)cc2Cl)n1 (configuration not stated),.,2.65*,91.3*,0.1,0,96.3*
CC(C)(C)C(=O)NC(=S)Nc1ccccc1C(=O)Nc1ccccc1,.,-0.0201,17.6,0.8,1,-3.7
COC(=O)CC(NS(=O)(=O)c1cccs1)c1ccccc1Cl (configuration not stated),.,0.272,93.9*,0.1,0.5,47.9
CCC(Sc1nc(C)cc(C)n1)C(=O)Nc1ccc(Cl)cn1 (configuration not stated),.,-0.49,.,.,.,.
O=C1CC(c2cccs2)c2cc3c(cc2N1)OCO3 (configuration not stated),0.0232,0.155,67.1*,0.3,0.8,18.9
COCCNC(=O)Cn1c(=O)n(CCC(=O)NCCc2ccccc2)c(=O)c2ccccc21,0.345,.,.,.,.,.
CCCCCCSC1=C(C#N)C(=O)NC2(CCCCC2)S1,.,0.985,.,.,.,.
Clc1ccccc1-c1nnc2sc(-c3ccncc3)nn12,4.1,-0.807,80.5*,0.2,0.7,34.5
SMILES,D1 allo mod,hDAT+cocaine,CYP2C19 inh,CYP2C19 activ,CYP2C9 act,CYP2C9 inhib
CCCCc1nc(NCCNC(=O)c2ccco2)c(C#N)c2c1CSC(C)(C)C2,1.32,0.612,67.7*,0.3,0.1,93.1*
O=S(=O)(c1cccc(NC(=S)Nc2ccc(Br)cc2Cl)c1)N1CCOCC1,.,0.464,28.0,0.7,0.9,14.0
O=[N+]([O-])c1ccc(-n2nncc2-c2ccc(Cl)cc2)cc1,.,0.129,90.1*,0.1,0.5,53.5*
O=C(Cn1nc(-c2ccc(Cl)cc2)ccc1=O)N1CCN(c2ccccc2)CC1,0.779,.,25.2,0.7,0.5,51.8*
Cc1ccc(SCc2cc(=O)[nH]c(N3CCOCC3)n2)cc1,0.208,-0.292,7.9,0.9,1.1,-8.5
CCOc1ccccc1NC(=O)C1CCN(c2ccc(S(=O)(=O)N3CCCC3)cc2)CC1,-1.07,0.306,44.0,0.6,0.5,54.4*
Oc1ccc(N2CCN(C(=S)NCCc3ccccc3)CC2)cc1,.,-0.152,51.1*,0.5,0.6,38.2
Cc1ccc(C2=N/C(=C\N3CCCCC3)C(=O)O2)cc1,.,-0.0893,83.7*,0.2,0.3,66.2*
C=C(C)COc1ccc(-c2nc(N)ncc2-c2ccc(OC)cc2)c(O)c1,3.35*,0.627,35.5,0.6,0.5,52.4*
Cc1cccc2c1N1C(=O)c3c(C(=O)O)cccc3C1CC2C (configuration not stated),.,0.373,.,.,.,.
OCCN(Cc1ccccc1)Cc1cccc(F)c1,0.404,0.0721,69.8*,0.3,0.8,15.8
COc1ccc(-n2nc3c(c2NC(=O)c2cc(Br)ccc2Cl)CS(=O)C3)cc1 (configuration not stated),.,0.805,-15.8,1.2,1.1,-10.1
COc1ccc(-c2noc(Cc3ccc(Cl)cc3)n2)cc1OC,.,-0.133,12.9,0.9,0.6,38.8
COC(=O)Nc1ccc(S(=O)(=O)N(C)C)cc1,-0.0277,-2.81*,-20.6,1.2,1.2,-20.0
COc1cccc(N2CCN(Cc3nc(N)nc(Nc4ccccc4OC)n3)CC2)c1,1.66,0.142,13.0,0.9,0.9,14.4
Cc1c(C=O)c2ccccn2c1C(=O)c1ccccc1,.,0.0999,85.2*,0.1,0.1,90.4*
Cc1cccc(NC(=O)C2CCCN2C(=O)OCC(C)C)c1 (configuration not stated),-0.3,-0.54,34.3,0.7,0.9,14.9
